The source of these data is PubChem BioAssay.

Activity calls are given as the source filed them.

One test addresses Albumin (Bos taurus) (UniProt P02769). The test is described as follows: compounds binding labelled BSA control protein – biochemical, small-molecule microarray, Alexa647 label, 635/667 nm fluorescence, artefact control for SMM control protein annotation, profiling panel (AID 1118).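 Also: score merges 667 nm emission intensity and signal-to-noise per printed compound spot.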 The following applies: BSA-A647 binding, fluorescence 635 nm, higher = more signal.
Test [1] can be described thus: probe aXIP binding to arrayed compounds – biochemical, NeuroSMM set, 635/667 nm fluorescence, primary screen (AID 1119).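 Also: probe is the protein aXip251-270 applied at 1 µg/mL to compound-printed slides; binding of probe to printed compounds measured as 667 nm fluorescence plus signal to noise.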 The conditions noted are these: small-molecule microarray, higher = more signal, called active from +8 up or from −8 down.
A short description of test [2]: probe aNOTCH3 binding on compound microarray – biochemical, small-molecule microarray, 635/667 nm fluorescence, primary screen (AID 1120).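 Also: probe is a biotin-tagged antibody raised against NOTCH3 rather than NOTCH3 protein; score merges spot fluorescence near 667 nm with spot signal to noise.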 The conditions noted are these: higher = more signal.
Test [3] in a line: probe aNOTCH2 binding on compound microarray – biochemical, small-molecule microarray, 635/667 nm fluorescence, primary screen (AID 1121).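 Also: score merges feature fluorescence read at 667 nm with its signal to noise.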 The conditions noted are these: higher = more signal.
For test [4], the target named is Carbonic anhydrase 2 (Homo sapiens) (UniProt P00918). The test is described as follows: compounds binding carbonic anhydrase 2 – biochemical, small-molecule microarray, Alexa647-labelled CAII, profiling panel (AID 1122). The conditions noted are these: CAII-A647 binding fluorescence, higher = more signal.
A short description of test [5]: COS7 lysate on small-molecule microarray, probe aHis, 635 nm (AID 1123).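 Also: z-score combines 667nm fluorescence intensity with signal-to-noise per printed compound spot.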 The conditions noted are these: COS7 cell lysate, fluorescence, higher = more signal.
A short description of test [6]: probe aLAP1 signal on lysate-treated microarray – cell lysate, small-molecule microarray, COS7 lysate, primary screen (AID 1124).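 Also: lysate comes from COS7 cells expressing LAP1 and is applied at 0.3 µg/mL; score merges spot fluorescence near 667 nm with signal-to-noise over triplicate slides.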 The conditions noted are these: probe aLAP1, fluorescence, higher = more signal.
Another test concerns Sam68 (KHDRBS1). The test is described as follows: compounds binding KHDRBS1 protein – biochemical, small-molecule microarray, 635 nm fluorescence, primary screen (AID 1125).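 Also: score merges 667 nm channel intensity with signal to noise over triplicate slides.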 The following applies: higher = more signal.
In test [7] the test system is Chordin-like protein 2 (CHRDL2). Briefly: compounds binding chordin-like 2 – biochemical, small-molecule microarray, 635 nm fluorescence, primary screen (AID 1126).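 Also: printed compound slides probed with Chrdl2 protein at 4 µg/mL for 1 h at 4 C; score merges 667 nm emission intensity with signal to noise over three replicate slides.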 The following applies: fluorescence 635 nm, higher = more signal.
The target in test [8] is Concanavalin-A (Canavalia ensiformis) (UniProt P02866). Briefly: compounds binding concanavalin A lectin – biochemical, small-molecule microarray, Alexa647 label, 635 nm, artefact control for SMM control protein annotation, primary screen (AID 1127).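 Also: z combines 667 nm emission intensity with signal-to-noise across three replicate slides.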 The conditions noted are these: ConA-A647 binding fluorescence, higher = more signal.
Sequence of Concanavalin-A (Canavalia ensiformis) (P02866 whole entry, looked up): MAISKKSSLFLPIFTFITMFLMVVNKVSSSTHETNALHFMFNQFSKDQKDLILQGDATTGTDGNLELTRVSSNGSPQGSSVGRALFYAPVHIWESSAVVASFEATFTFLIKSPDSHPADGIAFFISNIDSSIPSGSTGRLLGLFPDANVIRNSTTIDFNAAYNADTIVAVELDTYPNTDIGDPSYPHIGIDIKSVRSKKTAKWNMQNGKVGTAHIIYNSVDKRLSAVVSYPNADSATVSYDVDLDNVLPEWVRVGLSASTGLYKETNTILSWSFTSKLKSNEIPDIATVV
Test [9] can be described thus: compounds binding Alexa647 anti-His antibody – biochemical, small-molecule microarray, 635 nm fluorescence, artefact control for SMM control protein annotation, primary screen (AID 1128).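 Also: score merges feature fluorescence with signal-to-noise for each printed compound spot.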 The conditions noted are these: higher = more signal.
Test [10] has as its system Human papillomavirus type 1a E7 protein (residues 1-88). The test is described as follows: HPV1a E7 small-molecule binders, primary screen, biochemical, small-molecule microarray, residues 1-88, 635 nm (AID 1129). The following applies: small-molecule microarray binding, fluorescence 635 nm; higher = more signal.
Test [11] deals with Focal adhesion kinase 1 (Homo sapiens) (UniProt Q05397). The test is described as follows: PTK2 protein binding on printed compound slides – biochemical, small-molecule microarray, 635/667 nm fluorescence, BSA, DTT, primary screen (AID 1130).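 Also: composite of spot emission at 667 nm and signal to noise over triplicate slides.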 The following applies: 635 nm fluorescence, higher = more signal.
Sequence of Focal adhesion kinase 1 (Homo sapiens) (Q05397 whole entry, looked up): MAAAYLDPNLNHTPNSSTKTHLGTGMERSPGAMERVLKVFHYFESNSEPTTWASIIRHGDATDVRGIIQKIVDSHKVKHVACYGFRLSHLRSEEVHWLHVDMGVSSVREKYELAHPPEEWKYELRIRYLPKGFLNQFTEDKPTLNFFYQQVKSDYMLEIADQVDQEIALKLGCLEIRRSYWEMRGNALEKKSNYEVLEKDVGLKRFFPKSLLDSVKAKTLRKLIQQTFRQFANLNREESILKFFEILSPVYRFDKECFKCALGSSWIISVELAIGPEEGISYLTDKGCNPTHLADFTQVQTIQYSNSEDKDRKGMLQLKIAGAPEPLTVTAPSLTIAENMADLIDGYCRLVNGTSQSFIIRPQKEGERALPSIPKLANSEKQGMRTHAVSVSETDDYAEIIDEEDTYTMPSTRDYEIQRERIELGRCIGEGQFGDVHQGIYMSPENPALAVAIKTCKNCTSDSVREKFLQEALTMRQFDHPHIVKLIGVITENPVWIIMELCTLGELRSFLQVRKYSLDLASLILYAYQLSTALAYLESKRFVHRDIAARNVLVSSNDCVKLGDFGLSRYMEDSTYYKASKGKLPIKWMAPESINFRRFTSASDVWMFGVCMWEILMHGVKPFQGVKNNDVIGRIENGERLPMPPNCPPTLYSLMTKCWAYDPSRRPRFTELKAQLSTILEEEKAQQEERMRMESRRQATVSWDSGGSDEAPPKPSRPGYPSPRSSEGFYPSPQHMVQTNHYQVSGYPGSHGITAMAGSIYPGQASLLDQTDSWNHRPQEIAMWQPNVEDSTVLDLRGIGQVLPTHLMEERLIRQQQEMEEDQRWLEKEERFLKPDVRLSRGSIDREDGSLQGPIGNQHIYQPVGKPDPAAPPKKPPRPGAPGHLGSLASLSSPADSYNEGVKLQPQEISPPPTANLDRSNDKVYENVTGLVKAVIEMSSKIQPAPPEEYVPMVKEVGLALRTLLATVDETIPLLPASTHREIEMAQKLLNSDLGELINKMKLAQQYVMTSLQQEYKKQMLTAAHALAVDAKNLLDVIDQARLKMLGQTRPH
The subject of test [12] is Fibrinogen (Alexa647-labelled). The test is described as follows: Alexa647-fibrinogen binding to printed small molecules – biochemical, small-molecule microarray, 635/667 nm fluorescence, artefact control for SMM control-protein annotation, profiling panel (AID 1131).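 Also: z-score merges 667 nm fluorescence with per-spot signal-to-noise over triplicate slides.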 The conditions noted are these: fibrinogen-A647 binding fluorescence, higher = more signal.
Test [13] has as its target Follistatin (Homo sapiens) (UniProt P19883). The test is described as follows: FST protein binding to printed compounds – biochemical, small-molecule microarray, 635/667 nm fluorescence, primary screen (AID 1132). The following applies: 635 nm fluorescence, higher = more signal.
Test [14] addresses Fibroblast growth factor 2 (Homo sapiens) (UniProt P09038). The test is described as follows: basic fibroblast growth factor binding to printed compounds – biochemical, small-molecule microarray, 635/667 nm fluorescence, primary screen (AID 1133). The following applies: FGF2, fluorescence 635/667, higher = more signal.
Test [15] is described as follows: JC-1 mitochondrial potential readout, lung cancer cells – cell-based, A549, JC-1 fluorescence, basal, 24 h, 100 nL, profiling panel (AID 1138).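 Also: A549 lung adenocarcinoma cells under basal conditions with no added stimulus; test concentration not given here.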 The conditions noted are these: higher = more signal.
A further test concerns Lefty1. The test is described as follows: Lefty1 protein binding to printed compounds – biochemical, small-molecule microarray, 635/667 nm fluorescence, primary screen (AID 1139). The following applies: fluorescence 635/667, higher = more signal.
The subject of test [16] is wheat germ agglutinin (Triticum aestivum), Alexa647-labelled. Briefly: Alexa647-WGA lectin binding to printed small molecules – biochemical, small-molecule microarray, 635/667 nm fluorescence, artefact control for SMM control-protein annotation, profiling panel (AID 1140).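 Also: score merges 667 nm feature emission with signal to noise over triplicate slides.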 The following applies: WGA-A647 binding, 635 nm fluorescence, higher = more signal.
Test [17] has as its target Luciferin 4-monooxygenase (Photinus pyralis) (UniProt P08659). The test is described as follows: inhibition of purified Photinus pyralis luciferase – biochemical, luminescence, purified enzyme, 2006 set, primary screen (AID 1141).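 Also: cell-free assay with purified firefly luciferase at 100 ng per well in PBS; test concentration not given here.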 The conditions noted are these: purified firefly luciferase, SteadyGlo luminescence, 30 min; higher = more signal, called active from +8 up or from −8 down.

Sequence of Follistatin (Homo sapiens) (P19883 whole entry, looked up): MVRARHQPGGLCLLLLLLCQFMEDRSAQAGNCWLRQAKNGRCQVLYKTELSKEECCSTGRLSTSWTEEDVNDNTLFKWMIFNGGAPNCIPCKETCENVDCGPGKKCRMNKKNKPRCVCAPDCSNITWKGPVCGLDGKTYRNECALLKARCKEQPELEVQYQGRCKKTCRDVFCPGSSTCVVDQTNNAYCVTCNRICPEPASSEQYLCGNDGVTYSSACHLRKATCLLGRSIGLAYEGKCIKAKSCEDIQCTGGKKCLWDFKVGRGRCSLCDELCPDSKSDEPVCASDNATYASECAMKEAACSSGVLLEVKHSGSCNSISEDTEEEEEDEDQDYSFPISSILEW
Sequence of Fibroblast growth factor 2 (Homo sapiens) (P09038 whole entry, looked up): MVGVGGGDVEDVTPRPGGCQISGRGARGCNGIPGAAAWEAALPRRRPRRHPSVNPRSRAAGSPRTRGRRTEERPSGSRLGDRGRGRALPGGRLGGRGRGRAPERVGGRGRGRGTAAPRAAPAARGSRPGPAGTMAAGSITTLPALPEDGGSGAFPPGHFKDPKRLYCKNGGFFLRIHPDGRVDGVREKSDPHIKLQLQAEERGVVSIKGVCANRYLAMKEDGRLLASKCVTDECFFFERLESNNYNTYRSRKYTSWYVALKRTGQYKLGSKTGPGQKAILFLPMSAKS
Sequence of Albumin (Bos taurus) (P02769 whole entry, looked up): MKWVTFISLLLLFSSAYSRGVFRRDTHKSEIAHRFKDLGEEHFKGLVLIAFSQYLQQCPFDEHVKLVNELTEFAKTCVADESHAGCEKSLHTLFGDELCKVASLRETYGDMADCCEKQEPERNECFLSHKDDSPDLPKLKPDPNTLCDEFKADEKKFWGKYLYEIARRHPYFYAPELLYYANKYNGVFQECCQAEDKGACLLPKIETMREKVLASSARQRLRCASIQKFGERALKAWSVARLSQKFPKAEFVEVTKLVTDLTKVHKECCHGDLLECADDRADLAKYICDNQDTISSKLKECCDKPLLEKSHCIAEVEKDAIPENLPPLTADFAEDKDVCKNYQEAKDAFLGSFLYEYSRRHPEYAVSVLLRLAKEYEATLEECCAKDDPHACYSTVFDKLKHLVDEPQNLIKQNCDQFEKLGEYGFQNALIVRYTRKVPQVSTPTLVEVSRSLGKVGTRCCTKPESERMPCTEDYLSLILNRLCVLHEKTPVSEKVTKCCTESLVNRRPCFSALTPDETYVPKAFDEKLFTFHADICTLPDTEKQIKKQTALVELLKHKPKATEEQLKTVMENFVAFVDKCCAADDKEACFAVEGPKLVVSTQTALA
Sequence of Luciferin 4-monooxygenase (Photinus pyralis) (P08659 whole entry, looked up): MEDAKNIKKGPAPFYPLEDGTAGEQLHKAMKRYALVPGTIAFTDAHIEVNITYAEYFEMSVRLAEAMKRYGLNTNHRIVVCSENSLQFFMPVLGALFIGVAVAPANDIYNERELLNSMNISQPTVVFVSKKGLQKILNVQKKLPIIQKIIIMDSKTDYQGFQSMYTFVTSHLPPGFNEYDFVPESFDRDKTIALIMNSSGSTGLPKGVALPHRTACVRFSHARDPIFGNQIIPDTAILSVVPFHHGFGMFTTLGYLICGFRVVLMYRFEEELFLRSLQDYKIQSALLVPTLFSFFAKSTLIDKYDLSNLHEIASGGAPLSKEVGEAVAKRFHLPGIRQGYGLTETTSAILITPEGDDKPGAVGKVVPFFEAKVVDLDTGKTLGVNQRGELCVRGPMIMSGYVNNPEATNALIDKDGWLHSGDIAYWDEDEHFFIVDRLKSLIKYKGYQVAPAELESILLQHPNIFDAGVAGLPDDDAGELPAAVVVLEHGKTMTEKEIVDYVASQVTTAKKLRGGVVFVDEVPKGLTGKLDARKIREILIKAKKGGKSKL

`CCOC(=O)C[C@H]1[C@H](OC(=O)c2ccc(C(=O)c3ccccc3)cc2)[C@@H](NC(=O)Cc2ccc(OC)cc2)c2cc(OCCCO)ccc2N1C(=O)Cc1ccc(OC)cc1`: the composite z-score with Albumin (Bos taurus) is 0.602; in [2], 0.0397; in test [3], -0.0505; in [4], 0.0899; in test [5], 0.954; in [6], 0.397. The composite z-score in the test with Sam68 (KHDRBS1) is 1.05; in test [7], -0.49; in test [8] it was 1.01; in [9] it was 0.0446; in test [10], 1.07; in test [11], 0.551. Also, the composite z-score was 0.729 in [12]; 0.295 in [13]; -0.078 in test [14]; 0.607 with Lefty1; 0.855 in test [16]. In addition, in test [1], the composite Z-score is -0.333 (inactive). Also, the z-score was 2.88 in test [15] and -0.927 (inactive) in test [17].

As for `NCCCCCNC(=O)[C@H]1C[C@H]2C(=O)NCC(=O)N2[C@H]1c1ccc(O)cc1`, the composite z-score in the test with Albumin (Bos taurus) was 1.06; in test [2], 0.0596; in [3], -0.105; in test [4] it was 0.685; in test [5], 1.08; in [6], 0.521. In addition, the composite z-score in the test with Sam68 (KHDRBS1) stood at 1.29; in test [7], 1.14; in test [8], 1.22; in test [9], 2.54; in [10], 1.19; in test [11] it was 0.366. Besides, the composite z-score in test [12] worked out at 0.97; in test [13], 1.48; in [14], 1.75; in the test with Lefty1, 1.69; in test [16], 1.3. For the same molecule, the composite Z-score in test [1] was 0.696 (inactive). The z-score in [15] is 0.68; in [17], -1.04 (inactive).

On to `COc1ccc([Si](C)(C)[C@H]2[C@H](CC(=O)N(CCO)Cc3ccccc3)O[C@@]3(C(=O)N(Cc4ccc(N5CCOC5=O)cc4)c4ccccc43)[C@@H]2C)cc1`, for which the composite z-score in the test with Albumin (Bos taurus) is -0.604; in [2] it was -0.0044; in test [3], -0.168; in [4], 0.393; in [5], 0.704; in test [6], 0.0474. For the same molecule, the composite z-score in the test on Sam68 (KHDRBS1) stood at 0.641; in [7] it was 0.457; in test [8], 1.06; in test [9], 0.845; in [10], 0.0593; in test [11] it was 0.16. Further, the composite z-score in test [12] turned out to be 0.474; in test [13] it was 0.878; in test [14], 0.66; in the test on Lefty1, 1.13; in test [16], 0.455. Also, in test [1], the composite Z-score is 0.989 (inactive). Further, the z-score in test [15] was 0.784; in test [17] it was -1.39 (inactive).

For the molecule `COC(=O)C(CC#Cc1ccc2c(c1)[C@]1(C(=O)N2)[C@H](c2ccccc2OCCO)N2[C@H](c3ccccc3)[C@H](c3ccccc3)OC(=O)[C@H]2[C@@H]1C(=O)N1CCCCCCC1)C(=O)OC`, the composite z-score with Albumin (Bos taurus) was -0.314; in test [2] it was 2.02; in test [3], 1.1; in [4], 1.03; in [5], 4.9; in test [6] it was 1.41. The composite z-score with Sam68 (KHDRBS1) amounted to 1.33; in test [7], 1.66; in test [8], 0.773; in test [9] it was 0.925; in test [10] it was 1.35; in test [11] it was 4.83. The composite z-score in test [12] is 0.0834; in [13], 1.56; in [14], -0.0426; in the test on Lefty1, 1.73; in [16] it was 1.66. Further, the composite Z-score in test [1] is 8.74 (active). Further, the z-score is 0.547 in [15] and -1.08 (inactive) in test [17].

As for `COc1ccc(CCNC(=O)[C@@]2(Sc3ccc(C)cc3)CC(=O)N(Cc3ccccc3)[C@@H]2c2ccc(CO)cc2I)cc1`, the composite z-score was -0.605 with Albumin (Bos taurus); -0.289 in test [2]; -0.2 in test [3]; 0.377 in test [4]; 0.666 in test [5]; 2.03 in test [6]. Further, the composite z-score with Sam68 (KHDRBS1) was 0.247; in [7], -0.974; in test [8], 0.508; in test [9] it was 1.06; in [10], 0.408; in test [11], 0.0363. The composite z-score in [12] is -0.718; in [13] it was -0.168; in [14], -0.662; in the test on Lefty1, -0.89; in test [16] it was -0.0265. The composite Z-score in [1] was -0.224 (inactive). Moreover, the z-score was 2.51 in test [15] and -0.707 (inactive) in test [17].

For `C=C(/C(=C/C[C@H](OC(C)=O)c1cccc(OCCO)c1)c1cc(C(=O)OC)ccc1OC)C(C)C`, the composite z-score is 0.103 with Albumin (Bos taurus); -0.0918 in test [2]; -0.126 in test [3]; 0.38 in test [4]; 0.866 in [5]; 0.172 in test [6]. The composite z-score was 0.177 in the test with Sam68 (KHDRBS1); -0.767 in test [7]; -0.319 in test [8]; -0.604 in test [9]; -0.389 in test [10]; 0.445 in test [11]. The composite z-score in [12] was -0.624; in [13] it was -0.288; in test [14], -0.0132; with Lefty1, -0.0603; in test [16], -0.907. For the same molecule, the composite Z-score in test [1] is 0.307 (inactive). The z-score was 3.18 in test [15] and -1.84 (inactive) in [17].

Consider `C=C(COC)C(=O)CC[C@@H](OC(=O)c1ccccc1-c1ccccc1C(=O)O)c1cccc(OCCO)c1`, for which the composite z-score with Albumin (Bos taurus) is -0.39; in test [2], -0.15; in test [3], -0.154; in [4], 0.713; in test [5], 0.19; in test [6] it was -0.402. The composite z-score with Sam68 (KHDRBS1) was -0.296; in test [7], 0.192; in test [8], 0.375; in test [9], -1.24; in [10], -0.533; in [11], -0.508. Moreover, the composite z-score was -0.661 in test [12]; 1.27 in [13]; 0.866 in test [14]; 0.299 with Lefty1; -0.478 in test [16]. Moreover, the composite Z-score in test [1] is -0.122 (inactive). Besides, the z-score in test [15] is 1.46; in test [17] it was -3.64 (inactive).

With `COc1ccc([Si](C)(C)[C@H]2[C@H](CCO)O[C@@]3(C(=O)N(Cc4ccc(N5C(=O)c6cccc7cccc5c67)cc4)c4ccccc43)[C@@H]2C)cc1`, the composite z-score was 0.258 with Albumin (Bos taurus); -0.214 in test [2]; -0.123 in test [3]; 0.346 in test [4]; 0.249 in [5]; 0.0741 in test [6]. The composite z-score is -0.465 with Sam68 (KHDRBS1); -1.06 in test [7]; 0.609 in test [8]; 0.21 in test [9]; -0.141 in test [10]; -0.266 in [11]. For the same molecule, the composite z-score in test [12] was 0.193; in test [13], -0.771; in [14] it was -0.611; in the test on Lefty1 it was -0.255; in test [16], 0.796. Moreover, the composite Z-score in test [1] is 0.466 (inactive). The z-score is 1.9 in test [15] and -0.558 (inactive) in test [17].
